These results are taken from ChEMBL document CHEMBL3988442, “University of Dundee, Small-Polar-MMV Screening Library” (2021).

The experiment addresses AMP-activated protein kinase, AMPK (Homo sapiens) (UniProt P54646+O43741+P54619+Q9UGJ0+Q9Y478+Q13131+Q9UGI9). The experiment can be described thus: AMP-dependent Kinase enzyme assay. An in vitro enzyme assay that detects ADP turnover that is directly proportional to AMPK activity. This uses naive AMPK that is activated during the assay with MK-8722. The experiment is classed as functional. The arrangement: scale not given: direction of the effect not stated beside the values. The conditions noted are these: 30 µM.
With `CCS(=O)(=O)N1Cc2ccccc2CC1C(=O)OCc1c(C)noc1C` (stereo not given), the Percent Effect was -0.838%. On to `Cc1ncc(CC(=O)N2CCCCC2CCN2CCCC2)c(=O)[nH]1` (stereo not given), for which the Percent Effect amounted to 0.508%. Regarding `CS(=O)(=O)NCC1(O)CCCN(C(=O)CCn2cc(Cl)cn2)CC1` (stereo not given), the Percent Effect was -0.47%. The value for `CN(Cc1nc2ccccc2[nH]1)C(=O)CN(C)c1ccccc1` was -1.06%; that for `COC(=O)c1ccc(N(C(=O)c2ccncc2)C(C)C)c(C)c1` was -1.62%. For `COc1cccc(C(C(=O)O)N2CCSCC2)c1F` (stereo not given), the Percent Effect is -1.18%. In the case of `CCSCC(C)NCc1ccccc1-n1ccnc1` (stereo not given), the Percent Effect was determined as 7.25%.

Regarding `CCCC1(CO)CCCN(C(=O)CNC(N)=O)C1` (stereo not given), the Percent Effect was 8.45%. On to `O=C(NCC(=O)N1CCN(c2ccccc2)CC1)c1sccc1C1CC1`, for which the Percent Effect is -5.62%. As to `O=C(Cc1ccsc1)N1CCC[C@@H]1Cn1c(=O)oc2ccccc21`, the Percent Effect was found to be 28.3%. The value for `O=C(NCCc1nccs1)N1CCC(n2cccc2)CC1` was -2.66%. For the compound `COc1ccccc1CCN(C)C(C)c1nc(-c2cccnc2)no1` (stereo not given), the Percent Effect was found to be 1.66%. Consider `Cc1nc(CN(C)c2nccc(C(F)(F)F)n2)cs1`, for which the Percent Effect was 5.48%.

`Nc1ccnc(N2CCC(c3nccn3CC3CC3)CC2)n1`: the Percent Effect is -3.62%. As for `Cn1ccc(C(=O)N2CCCC2c2cc(CCO)[nH]n2)n1` (stereo not given), the Percent Effect was found to be 21.2%.

As for `Cc1cccc(C(=O)N2CC(=O)N(c3ccccc3Cl)CC2C)n1` (stereo not given), the Percent Effect is 20.1%. For `Cc1nccn1[C@@H]1CC[C@@H](N(C)S(=O)(=O)c2ccc(F)cc2)[C@H]1O`, the Percent Effect was 27.2%.

For the compound `O=C1OCCCN1Cc1nc(-c2ccncc2)no1`, the Percent Effect was -2.07%.

With `CN1CCC(N(CCc2ccccc2)C(=O)COCC2CCCO2)CC1` (stereo not given), the Percent Effect is -4.31%.

For `COC(CNC(=O)c1ccoc1)c1cccc(Cl)c1` (stereo not given), the Percent Effect is -1.5%.
